In test [1] the test system is bovine Angiotensin II Receptor Type 2 (AT2), gene 407157. Nature of the test: NVS_GPCR_bAT2: NovaScreen (NVS) G Protein-Coupled Receptor Assay for bovine Angiotensin II Receptor Type 2 (AT2) (AID 2283240). The essentials: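 Radioligand displacement on bovine cerebellar membranes, 1 hour incubation, filter-based scintillation counting; loss of signal vs DMSO. Duplicate single-point screen at 25 uM, then concentration-response to 50 uM maximum.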

Test [2] concerns the target Adenosine receptor A1 (Bos taurus) (UniProt P28190). Nature of the test: NVS_GPCR_bAdoR_NonSelective: NovaScreen (NVS) G Protein-Coupled Receptor Assay for bovine Adenosine Receptor (AdoR), Non-selective Binding (AID 2283244). The essentials: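 Bovine striatal membranes, radioligand displacement binding, 1 h after dosing, filter-based scintillation counting. Screened in duplicate at 25 uM, then concentration-response up to 50 uM; loss of specific binding relative to DMSO.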

In test [3] the test system is bovine Histamine 1 Receptor (H1), gene 281231. Nature of the test: NVS_GPCR_bH1: NovaScreen (NVS) G Protein-Coupled Receptor Assay for bovine Histamine 1 Receptor (H1) (AID 2283246). In short, it runs like this:
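Radioligand displacement on bovine cerebellar membranes, 1 h after dosing, filter-based scintillation read-out; loss of signal vs DMSO. Duplicate single-concentration screen at 25 uM, then concentration-response up to 50 uM for hits.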

The subject of test [4] is guinea pig Muscarinic, Peripheral (Mperiperal) Receptor, Non-selective Binding, gene 100379235. Briefly: NVS_GPCR_gMPeripheral_NonSelective: NovaScreen (NVS) G Protein-Coupled Receptor Assay for guinea pig Muscarinic, Peripheral (Mperiperal) Receptor, Non-selective Binding (AID 2283250). The essentials: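 Guinea pig bladder membranes, radioligand binding read 1 h after dosing by filter scintillation counting; loss of signal vs DMSO. Primary duplicate screen at 25 uM, then concentration-response up to 50 uM.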

Test [5] addresses guinea pig Opioid, Kappa 1 Receptor (OpiateK), OPRK1 (gene 100135587) (UniProt P41144). Briefly: NVS_GPCR_gOpiateK: NovaScreen (NVS) G Protein-Coupled Receptor Assay for guinea pig Opioid, Kappa 1 Receptor (OpiateK) (AID 2283252).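 Also: radioligand displacement from kappa opioid receptor in guinea pig cerebellar membranes; active means reduced radioligand binding relative to DMSO.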 In short, it runs like this:
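Signal is scintillation counts of filter-trapped radioligand bound to guinea pig cerebellar membrane receptor, measured 2 hours post-dosing. Activity is loss of binding versus DMSO, first at 25 uM in duplicate, then as concentration series for actives.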

The target in test [6] is guinea pig Leukotriene D4 Receptor (LTD4), CYSLTR1 (gene 100135514) (UniProt Q2NNR5). Nature of the test: NVS_GPCR_gLTD4: NovaScreen (NVS) G Protein-Coupled Receptor Assay for guinea pig Leukotriene D4 Receptor (LTD4) (AID 2283248). In short, it runs like this: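 Radioligand displacement on guinea pig lung membranes, 1 h incubation, filtration and scintillation counting; DMSO as negative control. Duplicate 25 uM primary screen, then singleton concentration-response up to 50 uM.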

Test [7] addresses human Serotonin, 5-Hydroxytryptamine Receptor 6 (5HT6), HTR6 (gene 3362) (UniProt P50406). Nature of the test: NVS_GPCR_h5HT6: NovaScreen (NVS) G Protein-Coupled Receptor Assay for human Serotonin, 5-Hydroxytryptamine Receptor 6 (5HT6) (AID 2283253). In short, it runs like this:
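Radioligand binding to 5HT6 in HEK293-derived membranes, cell-free, 1 h after dosing; bound ligand measured by filter-based scintillation counting. Primary screen in duplicate at 25 uM; actives retested in concentration series.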

For test [8], the target named is human Adenosine A1 Receptor (AdoRA1), ADORA1 (gene 134) (UniProt P30542). Nature of the test: NVS_GPCR_hAdoRA1: NovaScreen (NVS) G Protein-Coupled Receptor Assay for human Adenosine A1 Receptor (AdoRA1) (AID 2283254). The essentials:
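Radioligand binding was run on human cortical membranes, cell-free, with filter-based scintillation counting 1 h after dosing. The primary screen was duplicate at 25 uM, followed by concentration series. Signal loss versus DMSO was fitted positive-direction.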

Test [9] deals with human Adenosine A2a Receptor (AdoRA2a), ADORA2A (gene 135) (UniProt P29274). Nature of the test: NVS_GPCR_hAdoRA2a: NovaScreen (NVS) G Protein-Coupled Receptor Assay for human Adenosine A2a Receptor (AdoRA2a) (AID 2283256). The essentials:
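Radioligand displacement on HEK293-derived membrane protein, cell-free; filter-based scintillation counting 1.5 hours after dosing, loss of signal vs DMSO. Single-point duplicate screen at 25 uM, actives retested in concentration series.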

Test [10] addresses human Serotonin, 5-Hydroxytryptamine Receptor 5A (5HT5A), HTR5A (gene 3361) (UniProt P47898). Briefly: NVS_GPCR_h5HT5A: NovaScreen (NVS) G Protein-Coupled Receptor Assay for human Serotonin, 5-Hydroxytryptamine Receptor 5A (5HT5A) (AID 2283251). In short, it runs like this: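 Cell-free radioligand displacement binding on HEK293-derived membrane protein, 1 h incubation, filter-based scintillation counting. Primary screen in duplicate at 25 uM, actives followed in concentration series; loss of signal fitted versus DMSO.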

Test [11] addresses human Serotonin, 5-Hydroxytryptamine Receptor 7 (5HT7), HTR7 (gene 3363) (UniProt P34969). Nature of the test: NVS_GPCR_h5HT7: NovaScreen (NVS) G Protein-Coupled Receptor Assay for human Serotonin, 5-Hydroxytryptamine Receptor 7 (5HT7) (AID 2283255).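 Also: hits reduce specific radioligand binding relative to DMSO.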 The essentials: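 Radioligand displacement on membranes from CHO cells expressing human 5HT7, 1 h incubation, filter-based scintillation counting. Primary screen used a single 25 uM concentration in duplicate; actives were followed up in concentration series.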

Test [12] deals with human Adrenergic, Alpha 2A Receptor (Adra2A), ADRA2A (gene 150) (UniProt P08913). Briefly: NVS_GPCR_hAdra2A: NovaScreen (NVS) G Protein-Coupled Receptor Assay for human Adrenergic, Alpha 2A Receptor (Adra2A) (AID 2283257). The essentials: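 Radioligand filter-binding was run on HT29-derived membranes, cell-free, read by scintillation counting 1 h after dosing. Primary screening was in duplicate at 25 uM, with concentration series in follow-up. Loss of signal versus DMSO indicates displacement.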

The test system of test [13] is guinea pig Leukotriene B4 Receptor (LTB4), gene 100379538. Nature of the test: NVS_GPCR_gLTB4: NovaScreen (NVS) G Protein-Coupled Receptor Assay for guinea pig Leukotriene B4 Receptor (LTB4) (AID 2283247). In short, it runs like this: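 Radioligand displacement on guinea pig spleen membranes, filter-based scintillation counting 2 h after dosing. Primary duplicate single point at 25 uM; hits over threshold (e.g. 30% inhibition) run in concentration-response up to 50 uM, DMSO baseline.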

Test [14] has as its target bovine Dopamine Receptor (DR), Non-selective Binding, DRD1 (gene 281125) (UniProt Q95136). Briefly: NVS_GPCR_bDR_NonSelective: NovaScreen (NVS) G Protein-Coupled Receptor Assay for bovine Dopamine Receptor (DR), Non-selective Binding (AID 2283241). The essentials:
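Bovine striatal membranes; radioligand displacement read by filtration and scintillation counting 1 h after dosing, loss of signal vs DMSO. Screened in duplicate at 25 uM, then concentration-response for hits.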

Test [15] deals with human Serotonin, 5-Hydroxytryptamine Receptor 2A (5HT2A), HTR2A (gene 3356) (UniProt P28223). Briefly: NVS_GPCR_h5HT2A: NovaScreen (NVS) G Protein-Coupled Receptor Assay for human Serotonin, 5-Hydroxytryptamine Receptor 2A (5HT2A) (AID 2283249). The essentials:
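Human cortex membranes, cell-free radioligand binding; filter-based scintillation read 1.5 h after dosing. Duplicate screen at 25 uM first; displacement of specific binding (loss of signal) versus DMSO.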

Test [16] deals with human Adrenergic, Beta 1 Receptor (Adrb1), ADRB1 (gene 153) (UniProt P08588). Nature of the test: NVS_GPCR_hAdrb1: NovaScreen (NVS) G Protein-Coupled Receptor Assay for human Adrenergic, Beta 1 Receptor (Adrb1) (AID 2283258). In short, it runs like this:
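Cell-free radioligand displacement on receptor from human neuroepithelioma cells; 2 h after dosing, filter-based scintillation counting. Primary screen in duplicate at 25 uM, actives retested in concentration series; loss of signal vs DMSO baseline.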

Test [17] has as its target human Adrenergic, Alpha 2c Receptor (Adra2C), ADRA2C (gene 152) (UniProt P18825). Briefly: NVS_GPCR_hAdra2C: NovaScreen (NVS) G Protein-Coupled Receptor Assay for human Adrenergic, Alpha 2c Receptor (Adra2C) (AID 2283259). In short, it runs like this: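 Radioligand binding on Sf9-expressed receptor membranes, 1 h after chemical dosing, filter-based scintillation read-out. Loss of binding fitted positively versus DMSO; primary duplicate screen at 25 uM, actives retested in concentration series.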

The target in test [18] is Beta-2 adrenergic receptor (Homo sapiens) (UniProt P07550). Briefly: NVS_GPCR_hAdrb2: NovaScreen (NVS) G Protein-Coupled Receptor Assay for human Adrenergic, Beta 2 Receptor (Adrb2) (AID 2283261). The essentials: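 Filter-based radioligand binding using receptor prepared from CHO cells, 1 h incubation, scintillation counting. Primary screen in duplicate at 25 uM, actives retested in concentration series; loss of binding relative to DMSO.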

Molecules are shown by their SMILES. Inconclusive results are not listed. The source made the active and inactive calls. The calls were made as follows: active = hit-call score of the fitted dose curve at least 0.9, where 1 is the maximum; inconclusive = response in the unintended direction; inactive = score below 0.9.

In general, AC50 refers to the concentration giving half of the maximal activity seen.

human Serotonin, 5-Hydroxytryptamine Receptor 5A (5HT5A), HTR5A (gene 3361), sequence (P47898 whole entry, looked up): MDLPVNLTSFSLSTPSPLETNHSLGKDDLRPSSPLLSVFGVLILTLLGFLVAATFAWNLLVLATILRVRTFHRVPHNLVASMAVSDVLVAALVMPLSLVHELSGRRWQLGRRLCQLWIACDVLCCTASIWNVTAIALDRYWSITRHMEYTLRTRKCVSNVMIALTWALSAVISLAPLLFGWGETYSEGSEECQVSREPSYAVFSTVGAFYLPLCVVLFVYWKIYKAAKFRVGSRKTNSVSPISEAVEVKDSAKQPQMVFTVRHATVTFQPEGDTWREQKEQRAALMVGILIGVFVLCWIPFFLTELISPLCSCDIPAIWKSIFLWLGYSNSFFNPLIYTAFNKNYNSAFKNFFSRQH
human Serotonin, 5-Hydroxytryptamine Receptor 7 (5HT7), HTR7 (gene 3363), sequence (P34969 whole entry, looked up): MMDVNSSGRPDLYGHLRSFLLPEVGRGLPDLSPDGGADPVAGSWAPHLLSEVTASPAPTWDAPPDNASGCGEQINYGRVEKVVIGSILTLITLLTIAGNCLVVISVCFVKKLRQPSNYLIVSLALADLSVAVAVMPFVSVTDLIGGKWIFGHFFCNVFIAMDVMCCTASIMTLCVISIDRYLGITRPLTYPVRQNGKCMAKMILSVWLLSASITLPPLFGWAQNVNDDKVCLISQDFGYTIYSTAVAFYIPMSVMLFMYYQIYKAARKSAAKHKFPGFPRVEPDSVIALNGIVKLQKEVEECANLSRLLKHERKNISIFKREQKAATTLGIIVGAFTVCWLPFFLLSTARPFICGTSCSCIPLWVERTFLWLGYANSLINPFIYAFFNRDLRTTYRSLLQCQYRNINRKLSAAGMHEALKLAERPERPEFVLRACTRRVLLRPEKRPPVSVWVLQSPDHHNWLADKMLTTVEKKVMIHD
human Adenosine A2a Receptor (AdoRA2a), ADORA2A (gene 135), sequence (P29274 whole entry, looked up): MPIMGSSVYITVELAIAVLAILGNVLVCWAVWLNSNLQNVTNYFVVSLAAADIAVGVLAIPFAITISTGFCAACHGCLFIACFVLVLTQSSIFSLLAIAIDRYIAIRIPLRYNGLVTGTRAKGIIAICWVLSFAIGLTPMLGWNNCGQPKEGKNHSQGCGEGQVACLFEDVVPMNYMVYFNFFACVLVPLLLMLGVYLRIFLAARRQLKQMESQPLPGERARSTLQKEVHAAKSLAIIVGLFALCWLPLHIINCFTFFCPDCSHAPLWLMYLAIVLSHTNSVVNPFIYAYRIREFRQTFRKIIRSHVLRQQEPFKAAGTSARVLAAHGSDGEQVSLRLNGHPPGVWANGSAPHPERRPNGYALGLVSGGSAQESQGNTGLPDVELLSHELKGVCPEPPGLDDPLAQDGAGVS
human Serotonin, 5-Hydroxytryptamine Receptor 6 (5HT6), HTR6 (gene 3362), sequence (P50406 whole entry, looked up): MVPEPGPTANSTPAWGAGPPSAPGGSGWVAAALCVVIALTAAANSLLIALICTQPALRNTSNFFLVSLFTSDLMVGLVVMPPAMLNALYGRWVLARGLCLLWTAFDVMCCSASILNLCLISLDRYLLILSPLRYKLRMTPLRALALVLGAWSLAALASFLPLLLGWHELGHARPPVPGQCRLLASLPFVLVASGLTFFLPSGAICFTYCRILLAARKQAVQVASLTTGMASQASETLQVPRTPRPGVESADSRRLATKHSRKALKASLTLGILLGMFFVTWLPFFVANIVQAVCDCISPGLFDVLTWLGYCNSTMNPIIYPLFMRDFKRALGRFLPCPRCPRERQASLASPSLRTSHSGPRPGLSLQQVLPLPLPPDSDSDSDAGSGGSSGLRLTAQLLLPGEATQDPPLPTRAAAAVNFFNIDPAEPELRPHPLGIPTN
guinea pig Opioid, Kappa 1 Receptor (OpiateK), OPRK1 (gene 100135587), sequence (P41144 whole entry, looked up): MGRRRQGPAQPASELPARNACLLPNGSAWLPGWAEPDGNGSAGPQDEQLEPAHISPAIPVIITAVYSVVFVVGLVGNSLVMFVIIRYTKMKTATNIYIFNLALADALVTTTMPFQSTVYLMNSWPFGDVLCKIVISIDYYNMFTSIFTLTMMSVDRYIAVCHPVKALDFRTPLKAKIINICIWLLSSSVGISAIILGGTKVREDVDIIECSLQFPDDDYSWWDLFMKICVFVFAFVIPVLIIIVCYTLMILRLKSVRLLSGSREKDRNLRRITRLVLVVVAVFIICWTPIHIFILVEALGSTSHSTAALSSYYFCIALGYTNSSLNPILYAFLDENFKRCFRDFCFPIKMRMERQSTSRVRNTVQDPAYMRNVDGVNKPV
human Adenosine A1 Receptor (AdoRA1), ADORA1 (gene 134), sequence (P30542 whole entry, looked up): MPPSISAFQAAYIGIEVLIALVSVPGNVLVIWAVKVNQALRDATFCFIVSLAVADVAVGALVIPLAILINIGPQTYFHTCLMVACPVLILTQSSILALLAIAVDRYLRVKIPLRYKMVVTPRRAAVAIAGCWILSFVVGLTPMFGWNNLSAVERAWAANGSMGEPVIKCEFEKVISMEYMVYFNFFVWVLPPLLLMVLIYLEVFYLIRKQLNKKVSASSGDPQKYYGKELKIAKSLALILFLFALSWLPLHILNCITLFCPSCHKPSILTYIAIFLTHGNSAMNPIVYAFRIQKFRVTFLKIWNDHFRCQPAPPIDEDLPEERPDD
human Adrenergic, Alpha 2A Receptor (Adra2A), ADRA2A (gene 150), sequence (P08913 whole entry, looked up): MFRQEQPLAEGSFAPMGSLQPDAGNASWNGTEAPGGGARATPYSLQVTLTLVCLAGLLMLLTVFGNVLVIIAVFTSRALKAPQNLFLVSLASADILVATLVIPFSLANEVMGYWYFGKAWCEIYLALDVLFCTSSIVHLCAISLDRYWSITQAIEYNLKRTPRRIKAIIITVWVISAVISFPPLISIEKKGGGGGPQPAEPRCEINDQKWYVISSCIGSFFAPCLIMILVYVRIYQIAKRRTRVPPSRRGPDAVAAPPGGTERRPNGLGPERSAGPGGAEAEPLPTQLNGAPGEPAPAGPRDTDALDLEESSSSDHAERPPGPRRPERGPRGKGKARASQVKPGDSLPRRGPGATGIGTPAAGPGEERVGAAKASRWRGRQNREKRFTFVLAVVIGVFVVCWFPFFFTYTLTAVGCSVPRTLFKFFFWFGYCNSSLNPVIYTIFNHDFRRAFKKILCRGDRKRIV
human Adrenergic, Alpha 2c Receptor (Adra2C), ADRA2C (gene 152), sequence (P18825 whole entry, looked up): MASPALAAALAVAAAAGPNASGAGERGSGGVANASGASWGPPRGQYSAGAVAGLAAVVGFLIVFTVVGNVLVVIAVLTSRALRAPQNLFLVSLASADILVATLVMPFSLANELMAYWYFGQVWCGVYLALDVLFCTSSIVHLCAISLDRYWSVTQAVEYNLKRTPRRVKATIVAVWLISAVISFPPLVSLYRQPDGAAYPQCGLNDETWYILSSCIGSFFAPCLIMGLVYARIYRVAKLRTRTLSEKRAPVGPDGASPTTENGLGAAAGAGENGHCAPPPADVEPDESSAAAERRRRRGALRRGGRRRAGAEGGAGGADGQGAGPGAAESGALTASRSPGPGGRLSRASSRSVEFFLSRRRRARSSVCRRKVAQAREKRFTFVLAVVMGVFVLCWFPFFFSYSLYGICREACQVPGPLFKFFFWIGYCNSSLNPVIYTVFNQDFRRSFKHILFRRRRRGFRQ
human Adrenergic, Beta 1 Receptor (Adrb1), ADRB1 (gene 153), sequence (P08588 whole entry, looked up): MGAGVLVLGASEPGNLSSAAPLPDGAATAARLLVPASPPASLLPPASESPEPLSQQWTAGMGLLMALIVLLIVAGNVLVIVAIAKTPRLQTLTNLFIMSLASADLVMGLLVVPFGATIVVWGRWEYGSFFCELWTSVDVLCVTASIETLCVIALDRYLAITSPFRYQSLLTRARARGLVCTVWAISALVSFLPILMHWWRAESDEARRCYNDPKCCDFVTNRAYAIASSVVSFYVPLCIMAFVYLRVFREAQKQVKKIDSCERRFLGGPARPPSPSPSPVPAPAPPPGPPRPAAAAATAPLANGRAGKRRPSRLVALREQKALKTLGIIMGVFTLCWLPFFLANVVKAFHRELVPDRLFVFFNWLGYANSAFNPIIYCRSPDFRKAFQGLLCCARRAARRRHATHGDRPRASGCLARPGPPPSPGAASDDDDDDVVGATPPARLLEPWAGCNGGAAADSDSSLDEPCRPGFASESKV
bovine Dopamine Receptor (DR), Non-selective Binding, DRD1 (gene 281125), sequence (Q95136 whole entry, looked up): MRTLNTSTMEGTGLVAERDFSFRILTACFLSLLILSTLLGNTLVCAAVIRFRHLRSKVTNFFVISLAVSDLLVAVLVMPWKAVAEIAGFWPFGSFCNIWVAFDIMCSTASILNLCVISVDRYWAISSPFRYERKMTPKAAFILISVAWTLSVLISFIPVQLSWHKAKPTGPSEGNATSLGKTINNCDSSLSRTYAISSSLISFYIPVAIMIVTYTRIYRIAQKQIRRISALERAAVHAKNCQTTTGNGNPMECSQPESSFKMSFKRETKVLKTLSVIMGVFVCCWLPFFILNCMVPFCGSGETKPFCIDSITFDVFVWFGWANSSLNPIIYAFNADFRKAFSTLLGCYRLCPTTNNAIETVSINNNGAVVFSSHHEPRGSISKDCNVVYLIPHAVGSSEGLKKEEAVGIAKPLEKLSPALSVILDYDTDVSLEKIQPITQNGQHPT
guinea pig Leukotriene D4 Receptor (LTD4), CYSLTR1 (gene 100135514), sequence (Q2NNR5 whole entry, looked up): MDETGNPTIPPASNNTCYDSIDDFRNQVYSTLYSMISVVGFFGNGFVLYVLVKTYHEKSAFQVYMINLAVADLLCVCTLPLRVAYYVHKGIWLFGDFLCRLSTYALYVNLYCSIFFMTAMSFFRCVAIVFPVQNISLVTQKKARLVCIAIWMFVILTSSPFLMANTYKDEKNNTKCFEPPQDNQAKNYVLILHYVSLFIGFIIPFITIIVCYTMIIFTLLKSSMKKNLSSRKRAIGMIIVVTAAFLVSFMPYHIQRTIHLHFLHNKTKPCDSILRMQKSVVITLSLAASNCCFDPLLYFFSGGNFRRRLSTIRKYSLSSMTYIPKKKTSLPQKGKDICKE
Adenosine receptor A1 (Bos taurus), sequence (P28190 whole entry, looked up): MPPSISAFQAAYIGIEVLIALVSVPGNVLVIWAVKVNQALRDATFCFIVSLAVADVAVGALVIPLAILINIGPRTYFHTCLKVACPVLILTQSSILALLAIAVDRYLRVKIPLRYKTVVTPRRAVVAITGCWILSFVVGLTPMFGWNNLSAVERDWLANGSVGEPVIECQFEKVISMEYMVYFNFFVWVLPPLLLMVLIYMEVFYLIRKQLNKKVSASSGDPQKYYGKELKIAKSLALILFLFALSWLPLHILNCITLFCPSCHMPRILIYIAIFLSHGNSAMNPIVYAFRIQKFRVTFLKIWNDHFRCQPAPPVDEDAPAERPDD

With `O=C(NS(=O)(=O)/C=C/c1ccccc1)c1ccc(F)cc1Cl`, the AC50 in test [1] was 15 µM (active).
On the same count and under the same terms, for `COc1ccc(/C=C/S(=O)(=O)NC(=O)c2ccc(C)cc2Cl)cc1` the value was 15.2 µM (active).
On to `Cc1ccc(C)c(O)c1`, for which the molecule was called inactive in test [2].
As for `COc1cccc(-c2ccc(/C=C\CN3CCCCCC3)cc2Cl)c1`, the values for the AC50 in test [3] and in [4] were 8.81 µM (active) and 11.1 µM (active), respectively.
As to `O=c1[nH]c2ccc(S(=O)CCN3CCC(Cc4ccc(F)cc4)CC3)cc2o1` (centres undefined), the AC50 in test [3] is 3.91 µM (active). In [5], the molecule was classed as inactive.
Turning to `CCc1cc(SCc2sc(-c3ccc(C(F)(F)F)cc3)nc2CN2CCN(c3ccc(OC)cc3)CC2)ccc1OCC(=O)O`, the result in test [6] was inactive. In addition, in [7], the AC50 was 37.3 µM (active).
With `CCOC(=O)c1ccc(C2CCC(NC[C@H](O)COc3ccc(O)c(NS(C)(=O)=O)c3)CC2)cc1` (some centres undefined), the results for the half-maximal activity concentration (AC50) in test [4], in [7] and in test [9] were 23.4 µM (active), 13 µM (active) and 12.1 µM (active), respectively. Also, the molecule was classed as inactive in [8].
On to `CN(C)c1ccc(N=NS(=O)(=O)O)cc1`, for which, in test [5], the AC50 is 8.61 µM (active).
On to `Oc1ccc2c(c1)-c1ccccc1C2`, for which, in test [9], the AC50 is 25 µM (active).
Turning to `Nc1ccc(Nc2ccccc2)cc1`, the molecule was called inactive in test [4] and in test [8]. Further, the AC50 was 11.3 µM (active) in test [10], 20.6 µM (active) in test [5], 7.22 µM (active) in test [11] and 9.06 µM (active) in [12].
Take `COc1ccc(-n2nc(C(F)F)cc2-c2ccc(S(C)=O)cc2)cc1` (centres undefined): the AC50 in [8] was 5.7 µM (active).
With `O=C(O)c1cccc(Oc2ccccc2)c1`, the outcome in test [13] was inactive.
In the case of `Cc1[nH]cnc1C[C@H]1CCc2c(C)c3ccccc3n2C1=O`, the AC50 in test [14] is 8.58 µM (active); in test [15], 1.45 µM (active); in test [4] it was 10.5 µM (active); in test [10] it was 2.93 µM (active); in test [7], 0.399 µM (active); in test [11], 3.82 µM (active). The AC50 is 22.2 µM (active) in [9]; 0.56 µM (active) in test [12]; 1.04 µM (active) in test [16]; 5.39 µM (active) in test [17]; 1.39 µM (active) in [18]. Further, the molecule was called inactive in [5].
As to `O=P(OC(CCl)CCl)(OC(CCl)CCl)OC(CCl)CCl`, in test [7], the outcome was inactive.
In the case of `COCCOc1cc2cc(C(=O)NC3CCN(C(C)C)CC3)n(CC(=O)Nc3ccc(Cl)cn3)c2cn1`, the call in test [4], in test [5] and in [8] was inactive. Also, the AC50 in test [12] is 9.81 µM (active); in [17] it was 6.54 µM (active).
Consider `CCC(C)(C)C(=O)O[C@H]1C[C@@H](C)C=C2C=C[C@H](C)[C@H](CC[C@@H]3C[C@@H](O)CC(=O)O3)[C@H]21`, for which the result in [10] was inactive. Moreover, in test [11], the AC50 is 11.8 µM (active).
For the molecule `COc1ccc2sc(C(=O)Nc3nnn[nH]3)c(OC(C)C)c2c1`, the molecule was called inactive in test [13].
